# The full ranking holds about 140,000 sequences; the median of “enrichment ratio after two sorts for PhoP signalling” is about 0, and the highest 2% start at about 11. The list comes from a sample in which the highest values are over-represented; it also holds similar and randomly drawn sequences.
# B1: PhoQ; a variant is named by its letters at X, in order, P23837 (parent)
# chain: MKKLLRLFFPLSLRVRFLLATAAVVLVLSLAYGMVALIGYSVSFDKTTFRLLRGESNLFYTLAKWENNKLHVELPENIDKQSPTMTLIYDENGQLLWAQRDVPWLMKMIQPDWLKSNGFHEIEADVNDTSLLLSGDHSIQQQLQEVREDDDDAEMTHSVAVNVYPATSRMPKLTIVVVDTIPVELKSSYMVWSWFIYVLSANLLLVIPLLWVAAWWSLRPIEALAKEVRELEEHNRELLNPATTRELTSLVRNLNRLLKSERERYDKYRTTLTDLTHSLKTPLXXLQXXLRSLRSEKMSVSDAEPVMLEQISRISQQIGYYLHRASMRGGTLLSRELHPVAPLLDNLTSALNKVYQRKGVNISLDISPEISFVGEQNDFVEVMGNVLDNACKYCLEFVEISARQTDEHLYIVVEDDGPGIPLSKREVIFDRGQRVDTLRPGQGVGLAVAREITEQYEGKIVAGESMLGGARMEVIFGRQHSAPKDE
# Variants of: B1
# Test: enrichment ratio after two sorts for PhoP signalling (ratio (wild type AVST 3.29)); higher = more functional
# Conditions: with PhoP (E. coli)
row,Variant,enrichment ratio
1,GPRY,≤ 0.25
2,TYWS,≤ 0.25
3,LGDG,0.39
4,IKPA,≤ 0.25
5,YKHD,≤ 0.25
6,TNPV,≤ 0.25
7,YHGA,≤ 0.25
8,LTAQ,≤ 0.25
9,KSAQ,≤ 0.25
10,FDAQ,≤ 0.25
11,TDAQ,13.4
12,NSAQ,≤ 0.25
13,TSAQ,19.6
14,EETH,≤ 0.25
15,DEAP,≤ 0.25
16,LAGN,≤ 0.25
17,GGLE,≤ 0.25
18,MLEW,≤ 0.25
19,YYHY,≤ 0.25
20,YYHL,≤ 0.25
21,TEHL,12.5
22,NEHL,≤ 0.25
23,NEHS,≤ 0.25
24,NEHY,≤ 0.25
25,TEHP,≤ 0.25

row,Variant,enrichment ratio
1,TEHY,11.4
2,TEHF,3.55
3,TEHS,18.1
4,YYHS,≤ 0.25
5,TEHI,14.2
6,PQEA,≤ 0.25
7,YVFQ,≤ 0.25
8,IQHV,≤ 0.25
9,PPCA,≤ 0.25
10,ETDW,≤ 0.25
11,TNTM,31.2
12,MNTM,18.9
13,TNRM,≤ 0.25
14,MNWM,4.81
15,MNTC,≤ 0.25
16,MLTM,4.75
17,MNTI,13.1
18,TNCL,0.276
19,MNTS,≤ 0.25
20,KHVC,≤ 0.25
21,QGRV,≤ 0.25
22,HNCH,≤ 0.25
23,VGDV,≤ 0.25
24,NEGH,≤ 0.25
25,TGMQ,≤ 0.25

row,Variant,enrichment ratio
1,SGGA,8.12
2,SGGK,≤ 0.25
3,SGGQ,14.9
4,SGHP,≤ 0.25
5,SGIE,≤ 0.25
6,SRIQ,≤ 0.25
7,SGMQ,15.4
8,SGIQ,11.9
9,SGDS,≤ 0.25
10,SGKA,≤ 0.25
11,SGSQ,12.9
12,AGYL,4.28
13,QKLN,≤ 0.25
14,QYFC,≤ 0.25
15,SGFQ,2.13
16,EDPV,≤ 0.25
17,PQAT,≤ 0.25
18,HKML,≤ 0.25
19,PTML,≤ 0.25
20,MAML,25.7
21,MKML,≤ 0.25
22,MEML,12
23,FAML,6.33
24,TEML,28.6
25,VRML,≤ 0.25

row,Variant,enrichment ratio
1,VKML,≤ 0.25
2,TKML,19.2
3,MAKL,≤ 0.25
4,NRML,≤ 0.25
5,SWHC,≤ 0.25
6,WHRD,≤ 0.25
7,PISS,≤ 0.25
8,LFSF,≤ 0.25
9,RFYN,≤ 0.25
10,DIQW,≤ 0.25
11,IIYH,≤ 0.25
12,MIML,14
13,MMML,≤ 0.25
14,MIRL,≤ 0.25
15,MCML,17.5
16,MTML,4.85
17,MIWL,3.25
18,KEPP,≤ 0.25
19,HSFC,≤ 0.25
20,TLKM,≤ 0.25
21,CNFF,≤ 0.25
22,QNDV,≤ 0.25
23,MGTI,12.5
24,HFMM,≤ 0.25
25,MGTH,≤ 0.25

row,Variant,enrichment ratio
1,MGDH,≤ 0.25
2,MGCK,3.89
3,MFMM,≤ 0.25
4,MGMM,37.6
5,MGTA,≤ 0.25
6,MGTM,13.6
7,MGTS,≤ 0.25
8,MGAM,14.1
9,MGTC,0.695
10,HMRE,≤ 0.25
11,WQTY,≤ 0.25
12,YKIG,≤ 0.25
13,VGNS,≤ 0.25
14,HWDL,≤ 0.25
15,SSRL,≤ 0.25
16,YEQT,≤ 0.25
17,LCHM,≤ 0.25
18,MVGN,10.6
19,IKTK,≤ 0.25
20,MGGM,9.49
21,MGDM,≤ 0.25
22,MGWM,21
23,LNTF,≤ 0.25
24,SNTF,12.1
25,NATF,≤ 0.25

row,Variant,enrichment ratio
1,SATF,11.2
2,SRTF,≤ 0.25
3,SSTF,7.3
4,KYTF,≤ 0.25
5,LLTF,≤ 0.25
6,KATF,≤ 0.25
7,WLTF,≤ 0.25
8,SITF,11.8
9,SLTF,12.2
10,LNWL,≤ 0.25
11,ERPG,≤ 0.25
12,NYCA,≤ 0.25
13,IDCL,≤ 0.25
14,VING,≤ 0.25
15,WSTV,≤ 0.25
16,DWQL,≤ 0.25
17,NMQL,≤ 0.25
18,TQQL,11.6
19,NVQL,≤ 0.25
20,HAQL,≤ 0.25
21,SPQL,≤ 0.25
22,TSQL,14
23,TMQL,12.8
24,TVQL,16.7
25,MMQL,≤ 0.25

row,Variant,enrichment ratio
1,KSQL,≤ 0.25
2,LAQL,≤ 0.25
3,NGLW,≤ 0.25
4,YAWN,≤ 0.25
5,QRCA,≤ 0.25
6,FANK,≤ 0.25
7,PWMR,≤ 0.25
8,YMPP,≤ 0.25
9,PLMP,≤ 0.25
10,FLRE,≤ 0.25
11,MFVW,≤ 0.25
12,LQNW,≤ 0.25
13,MNQL,≤ 0.25
14,NAQL,≤ 0.25
15,TNQL,12.7
16,TLQL,13
17,LNQL,≤ 0.25
18,KLQL,≤ 0.25
19,TKQL,23.2
20,YAQL,≤ 0.25
21,KAQL,1.07
22,WFHV,≤ 0.25
23,AFMF,≤ 0.25
24,WQHR,≤ 0.25
25,AKRK,≤ 0.25

row,Variant,enrichment ratio
1,TMFV,0.532
2,NMSL,≤ 0.25
3,TMEI,17.7
4,KMSL,≤ 0.25
5,KMEI,≤ 0.25
6,TMSL,13.1
7,NEEV,≤ 0.25
8,DMEI,≤ 0.25
9,TMEV,25
10,KMEC,≤ 0.25
11,NEEC,≤ 0.25
12,TMEC,11.9
13,IVWG,≤ 0.25
14,GKHD,≤ 0.25
15,RMMR,≤ 0.25
16,VNCL,4.33
17,RQDI,≤ 0.25
18,MCGY,≤ 0.25
19,DMHL,≤ 0.25
20,MMHL,1.34
21,TMGL,7.75
22,TMEL,15.3
23,TMHL,11.6
24,TMWL,≤ 0.25
